# Results reported in PubChem BioAssay (NCATS).
# A number with no mark means an inactive call. Results filed as inconclusive are left out. Activity calls are given as the source filed them. Unless noted, the call rests on the fitted dose curve; in most records, active means well fitted curve in either direction with a large enough effect (not every such curve was filed as active); inconclusive means small, poorly fitted or top-dose-only effect, or another doubt; inactive means flat fitted curve, though single readings scatter.
# Experiments:
# [1] = target: Lysosomal acid glucosylceramidase (Homo sapiens) (UniProt P04062); assay: Glucocerebrosidase-p2 (AID 348; in the data active means potency below about 10 µM; further: potency means the concentration at half of the fitted maximal effect); conditions: purified GBA, blue fluorogenic substrate, 40 min
# Lysosomal acid glucosylceramidase (Homo sapiens), sequence (P04062 whole entry, looked up): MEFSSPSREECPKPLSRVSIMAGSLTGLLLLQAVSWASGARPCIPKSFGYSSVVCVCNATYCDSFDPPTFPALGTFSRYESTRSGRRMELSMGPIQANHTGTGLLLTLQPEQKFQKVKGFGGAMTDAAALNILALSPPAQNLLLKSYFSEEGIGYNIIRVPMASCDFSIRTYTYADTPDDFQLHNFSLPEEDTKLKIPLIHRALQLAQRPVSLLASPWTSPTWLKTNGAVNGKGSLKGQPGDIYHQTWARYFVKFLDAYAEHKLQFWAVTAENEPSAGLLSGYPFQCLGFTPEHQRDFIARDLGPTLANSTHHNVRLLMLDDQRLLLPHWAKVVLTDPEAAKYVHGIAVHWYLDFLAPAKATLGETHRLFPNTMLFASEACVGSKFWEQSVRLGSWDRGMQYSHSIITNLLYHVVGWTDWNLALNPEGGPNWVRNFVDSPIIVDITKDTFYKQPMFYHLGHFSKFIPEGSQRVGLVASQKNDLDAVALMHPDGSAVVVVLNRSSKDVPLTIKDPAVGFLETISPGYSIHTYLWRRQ
# How it was run: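 Normal human glucocerebrosidase (0.2 nM) with blue fluorogenic substrate (80 uM final) in citrate/phosphate pH 5.9 with 10mM sodium taurocholate, 0.01% tween-20; 40 min RT, NaOH/glycine stop; fluorescence Ex 365/Em 440; AC50 from a titration from 0.6 nM upwards.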
# [2] = AP1 Signaling Pathway (AID 357); conditions: ME-180 AP-1-bla reporter, EGF-induced, beta-lactamase ratio, 5 h; at 7.69 µM (top of the series) unless noted;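 further: ME-180 reporter cells stimulated with EGF at its EC50 level; on the % scale 0 is the no-effect control and ±100 the full control effect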
# How it was run: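 Beta-lactamase reporter under AP-1 response element, ME-180 background. Stimulus: EC50 EGF. Compound exposure 5 h, 37 °C. Detection: CCF4, 2.5 h RT, 460/530 nm. Values: AC50 from titration.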
# [3] = target: Cytochrome P450 1A2 (Homo sapiens) (UniProt P05177); assay: p450-cyp1a2 (AID 410; calls by dose curve; further: potency means the concentration at half of the fitted maximal effect;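 on activity change, negative = inhibition: -100% = full effect of reference inhibitor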); conditions: recombinant CYP1A2, luciferin-ME demethylation, luminescence; series mostly up to 57 µM
# Cytochrome P450 1A2 (Homo sapiens), sequence (P05177 whole entry, looked up): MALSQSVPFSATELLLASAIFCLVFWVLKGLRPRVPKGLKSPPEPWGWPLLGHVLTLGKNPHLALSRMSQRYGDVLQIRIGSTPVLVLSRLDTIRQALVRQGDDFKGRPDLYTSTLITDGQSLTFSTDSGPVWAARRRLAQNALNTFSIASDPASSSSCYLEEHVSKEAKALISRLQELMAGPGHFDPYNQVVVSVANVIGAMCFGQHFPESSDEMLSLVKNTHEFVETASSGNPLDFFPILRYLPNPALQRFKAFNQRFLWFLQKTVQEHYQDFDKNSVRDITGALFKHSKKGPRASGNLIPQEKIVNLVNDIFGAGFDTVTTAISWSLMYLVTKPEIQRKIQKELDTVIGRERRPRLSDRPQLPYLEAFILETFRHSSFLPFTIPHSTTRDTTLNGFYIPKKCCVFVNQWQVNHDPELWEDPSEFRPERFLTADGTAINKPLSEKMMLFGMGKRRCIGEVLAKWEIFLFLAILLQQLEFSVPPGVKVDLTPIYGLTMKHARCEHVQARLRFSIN
# How it was run: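 Luminescent demethylation readout: Luciferin-ME (100uM, equal to Km) turned over by 20nM CYP1A2 for 60 min at room temperature after NADPH regeneration addition, following 10 min compound preincubation. Normalization used 57 uM furafylline as full inhibition.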
# [4] = NFAT Signaling Pathway (AID 444); conditions: Jurkat NFAT-bla M1, carbachol, beta-lactamase ratio, 5 h; at 7.69 µM (top of the series) unless noted;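 further: carbachol stimulus at about its EC50 of 1 µM final; on the % scale 0 is the no-effect control and ±100 the full control effect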
# How it was run: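 Read-out: CCF4 FRET ratio (460 nm/530 nm) after 1 h RT dye loading, used for %activity and AC50 from titration series. Cells: Jurkat NFAT-β-lactamase/M1 line, treated with compound plus 1 uM carbachol for 5 h, 37 °C.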
# [5] = Stat Signaling Pathway (AID 446); conditions: ME-180 (cervical carcinoma) SIE beta-lactamase reporter, IL-6 stimulated, 5 h; at 7.69 µM (top of the series) unless noted;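 further: ME-180 cervical cancer cells given 40 pM IL-6 alongside compound; SIE-controlled beta-lactamase reporter measured as 460/530 nm FRET emission ratio; on the % scale 0 is the no-effect control and ±100 the full control effect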
# How it was run: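 Emission at 460 and 530 nm (excitation 405 nm) reports SIE-controlled beta-lactamase in ME-180 cells. Cells received compound with 40 pM IL-6 for 5 hrs at 37 C; data scaled between 300 pM IL-6 and 125 nM JAK-inhibitor controls.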
# [6] = target: Glucocorticoid receptor (Homo sapiens) (UniProt P04150); assay: GR-EFC Redistribution (AID 451; calls by dose curve; further: potency means the concentration at half of the fitted maximal effect); conditions: CHO-K1 GR-EFC translocation, beta-gal luminescence, 2 h
# Glucocorticoid receptor (Homo sapiens), sequence (P04150 whole entry, looked up, the tested form may be a part): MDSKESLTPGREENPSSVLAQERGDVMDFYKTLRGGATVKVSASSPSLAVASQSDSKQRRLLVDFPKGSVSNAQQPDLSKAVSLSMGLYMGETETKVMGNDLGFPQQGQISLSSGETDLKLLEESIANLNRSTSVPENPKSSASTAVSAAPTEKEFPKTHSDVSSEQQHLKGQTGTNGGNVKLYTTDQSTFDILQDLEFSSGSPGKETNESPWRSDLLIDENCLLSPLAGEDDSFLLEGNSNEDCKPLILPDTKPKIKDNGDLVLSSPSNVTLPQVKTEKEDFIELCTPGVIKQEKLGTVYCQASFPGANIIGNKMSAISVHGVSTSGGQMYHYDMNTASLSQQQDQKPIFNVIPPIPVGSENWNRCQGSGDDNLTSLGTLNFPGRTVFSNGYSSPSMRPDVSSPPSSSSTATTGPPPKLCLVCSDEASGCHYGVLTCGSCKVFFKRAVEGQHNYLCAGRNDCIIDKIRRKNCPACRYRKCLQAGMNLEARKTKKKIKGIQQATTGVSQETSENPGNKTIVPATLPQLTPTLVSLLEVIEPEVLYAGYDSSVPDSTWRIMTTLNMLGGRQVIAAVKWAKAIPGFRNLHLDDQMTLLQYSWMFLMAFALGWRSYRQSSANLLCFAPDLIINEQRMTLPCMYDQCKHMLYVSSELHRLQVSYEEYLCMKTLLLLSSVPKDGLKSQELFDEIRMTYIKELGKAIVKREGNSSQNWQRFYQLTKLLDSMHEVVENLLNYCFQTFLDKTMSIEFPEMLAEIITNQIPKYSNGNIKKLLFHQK
# How it was run: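 Translocation of GR-ED fusion to nuclear EA restores b-gal, read by luminescence after 1 h room-temperature detection. Engineered CHO-K1 biosensor cells, 1,000/well, exposed 2 h at 37 C to titrations up to 46 uM final.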
# [7] = target: Mitogen-activated protein kinase 10 (Mus musculus) (UniProt Q61831); assay: JNK3 AlphaScreen Assay (AID 530); conditions: JNK3 lysate, c-Jun phosphorylation; series mostly up to 57.1 µM;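 further: kinase came from lysate of stimulated human HepG2 cells; signal reports phosphorylation of biotinylated GST-cJun 1-79 at Ser73 with 10 µM ATP; on the % scale 0 is the no-effect control and ±100 the full control effect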
# How it was run: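 qHTS titrations with 15 min compound pre-incubation before adding ATP (10 uM final). Read-out: AlphaScreen of Ser73-phosphorylated biotin-GST-cJun using HepG2 lysate JNK3 activated by IL-1β and TNFα.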
# [8] = target: 3',5'-cyclic-AMP phosphodiesterase 4B (Homo sapiens) (UniProt Q07343); assay: qHTS Assay for Inhibitors of PDE-IV (AID 607; active means well fitted activation curve with a large enough effect in the main read-out, with a control signal flat, not every such curve was filed as active; further: % of control where 0% means no effect); conditions: HEK293 ACTOne CNG channel cells, membrane potential fluorescence; series mostly up to 22.9 µM
# 3',5'-cyclic-AMP phosphodiesterase 4B (Homo sapiens), sequence (Q07343 whole entry, looked up): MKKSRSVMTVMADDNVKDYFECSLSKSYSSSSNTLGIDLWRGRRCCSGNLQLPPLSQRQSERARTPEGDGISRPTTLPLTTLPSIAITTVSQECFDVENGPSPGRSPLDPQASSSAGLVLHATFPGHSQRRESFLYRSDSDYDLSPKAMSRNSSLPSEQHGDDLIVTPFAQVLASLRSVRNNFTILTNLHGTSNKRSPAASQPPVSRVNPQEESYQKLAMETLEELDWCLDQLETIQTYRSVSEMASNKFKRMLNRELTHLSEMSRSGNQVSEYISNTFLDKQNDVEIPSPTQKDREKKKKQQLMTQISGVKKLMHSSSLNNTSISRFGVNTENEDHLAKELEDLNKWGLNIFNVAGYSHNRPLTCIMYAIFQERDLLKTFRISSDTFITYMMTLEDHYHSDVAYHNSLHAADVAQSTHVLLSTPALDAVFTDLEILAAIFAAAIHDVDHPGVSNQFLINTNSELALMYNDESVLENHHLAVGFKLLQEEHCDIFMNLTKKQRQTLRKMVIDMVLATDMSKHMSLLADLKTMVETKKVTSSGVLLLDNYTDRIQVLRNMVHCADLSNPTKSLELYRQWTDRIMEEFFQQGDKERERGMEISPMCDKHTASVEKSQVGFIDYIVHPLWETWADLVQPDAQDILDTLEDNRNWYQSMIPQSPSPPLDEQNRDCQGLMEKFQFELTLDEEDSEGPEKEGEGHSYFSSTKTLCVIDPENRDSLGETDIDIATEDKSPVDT
# How it was run: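 The readout is membrane depolarisation from a cAMP-sensing CNG channel, detected with a potential dye at ex 535/em 590. Cells were HEK293-derived (endogenous PDE-IV) at 1000 cells/well, titrated up to 22.9 uM final.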
# [9] = Primary qHTS for small molecule stabilizers of the endoplasmic reticulum resident proteome: Secreted ER Calcium Modulated Protein (SERCaMP) assay (AID 1508630; active means well fitted curve in the direction sought with a large enough effect; an effect the other way counts as inactive or inconclusive; further: on the % scale 0 is the no-effect control and ±100 the full control effect); conditions: SH-SY5Y GLuc-SERCaMP (Gaussia luciferase released on ER calcium loss) secretion, thapsigargin, luminescence; series mostly up to 38.4 µM
# How it was run: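 The SH-SY5Y reporter protocol was run at 3 concentrations up to 38.3 uM (primary) or 11 concentrations (follow-up): 16 h compound, 100 nM thapsigargin for 4 h, then extracellular luciferase luminescence.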
# [10] = target: Glucocorticoid receptor (Homo sapiens) (UniProt P04150); assay: GR-GFP Redistribution (AID 450;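 active means compounds whose dose series gives a full or clear partial fitted curve of increased nuclear translocation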; further: potency means the concentration at half of the fitted maximal effect); conditions: U2OS GR-GFP nuclear translocation, laser cytometry, 2 h
# [11] = target: Cytochrome P450 3A4 (Homo sapiens) (UniProt P08684); assay: qHTS Assay for Inhibitors and Substrates of Cytochrome P450 3A4 (AID 884; active means well fitted curve in the direction sought with a large enough effect; an effect the other way counts as inactive or inconclusive; further: potency means the concentration at half of the fitted maximal effect; nearly all actives have a fitted effect of over 50% in size); conditions: recombinant CYP3A4, Luciferin-PPXE luminescence; series mostly up to 57.1 µM
# Cytochrome P450 3A4 (Homo sapiens), sequence (P08684 whole entry, looked up): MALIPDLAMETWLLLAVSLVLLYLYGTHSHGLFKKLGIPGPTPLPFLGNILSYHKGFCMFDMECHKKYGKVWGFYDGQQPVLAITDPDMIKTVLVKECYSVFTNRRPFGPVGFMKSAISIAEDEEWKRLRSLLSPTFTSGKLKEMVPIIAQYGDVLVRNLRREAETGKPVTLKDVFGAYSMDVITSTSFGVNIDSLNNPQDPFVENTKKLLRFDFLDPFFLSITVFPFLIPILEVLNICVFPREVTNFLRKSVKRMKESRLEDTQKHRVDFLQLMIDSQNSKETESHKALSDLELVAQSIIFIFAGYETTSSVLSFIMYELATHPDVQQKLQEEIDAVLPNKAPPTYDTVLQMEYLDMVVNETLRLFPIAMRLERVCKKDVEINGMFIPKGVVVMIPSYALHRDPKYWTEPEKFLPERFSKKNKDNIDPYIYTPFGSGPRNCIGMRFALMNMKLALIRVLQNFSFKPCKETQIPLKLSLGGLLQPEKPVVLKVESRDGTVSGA
# How it was run: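 Luminescent readout of luciferin produced by CYP3A4 (20 nM) dealkylation of Luciferin-PPXE, 25 uM (its KM). NADPH-driven reaction ran 60 min at RT after 10 min compound preincubation; data scaled to 57 uM ketoconazole as 100% inhibition.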
# [12] = target: Cytochrome P450 3A4 (Homo sapiens) (UniProt P08684); assay: qHTS Assay for Activators of Cytochrome P450 3A4 (AID 885; active means well fitted curve in the direction sought with a large enough effect; an effect the other way counts as inactive or inconclusive; further: nearly all actives have a fitted effect of over 65% in size); conditions: recombinant CYP3A4, Luciferin-PPXE luminescence, 60 min; series mostly up to 57.1 µM
# How it was run: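 Activators are scored by enhanced luminescence from CYP3A4 conversion of luciferin-PPXE (25uM, equal to KM) to luciferin, after 60 min at RT with an NADPH-regenerating system.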
# [13] = target: Cytochrome P450 2C19 (Homo sapiens) (UniProt P33261); assay: qHTS Assay for Inhibitors and Substrates of Cytochrome P450 2C19 (AID 899; active means well fitted curve in the direction sought with a large enough effect; an effect the other way counts as inactive or inconclusive; further: potency means the concentration at half of the fitted maximal effect; nearly all actives have a fitted effect of over 60% in size); conditions: recombinant CYP2C19, luciferin-H EGE luminescence; series mostly up to 57.1 µM
# Cytochrome P450 2C19 (Homo sapiens), sequence (P33261 whole entry, looked up): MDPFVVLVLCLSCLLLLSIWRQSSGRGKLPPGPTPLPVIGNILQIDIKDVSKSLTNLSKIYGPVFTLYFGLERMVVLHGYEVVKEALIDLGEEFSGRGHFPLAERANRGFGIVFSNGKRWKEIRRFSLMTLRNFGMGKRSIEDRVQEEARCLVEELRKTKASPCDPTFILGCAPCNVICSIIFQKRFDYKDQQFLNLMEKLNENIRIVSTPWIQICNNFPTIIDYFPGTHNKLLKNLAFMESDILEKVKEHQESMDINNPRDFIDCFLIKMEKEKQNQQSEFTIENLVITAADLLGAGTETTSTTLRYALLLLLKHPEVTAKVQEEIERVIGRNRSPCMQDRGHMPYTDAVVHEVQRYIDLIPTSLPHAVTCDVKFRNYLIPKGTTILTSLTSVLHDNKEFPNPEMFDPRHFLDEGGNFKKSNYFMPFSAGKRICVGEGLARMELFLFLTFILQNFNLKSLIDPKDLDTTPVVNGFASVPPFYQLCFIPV
# How it was run: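 Luminescence readout of luciferin formed from 10uM Luciferin-H EGE (KM level) by 5 nM CYP2C19 in 50mM KPO4. 60 min NADPH-driven reaction at 37C after 10 min compound preincubation; data scaled to 57uM ketoconazole inhibition.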
SMILES,Potency [1] [µM],"activity change, negative = inhibition [2] [%]",Potency [3],"activity change, negative = inhibition [4] [%]","activity, negative = inhibition [5] [%]",Potency [6] [µM],Potency [7],Potency [8],outcome [9],Potency [10] [µM],Potency [11],Potency [12],Potency [13]
O=C(c1cnccn1)N1CCC2(CCCN(c3ccc(-c4ccccc4)cc3)C2)CC1,> 11.4,-27.9,25.1 µM (active),-14.8,8.97,> 46,inactive,inactive,inactive,–,–,–,–
COCCn1c(=O)c(-c2cn(C)c3ccccc23)nc2cncnc21,> 11.4,1.74,0.398 µM (active),-1.67,-9.49,> 46,inactive,–,inactive,> 9.22,3.16 µM (active),inactive,–
COc1ccc(NC(=O)N2CCC3(CC2)CCN(C(=O)c2cccn2C)CC3)cc1,> 11.4,-7.7,inactive,-0.784,2.55,> 46,inactive,inactive,inactive,–,–,–,–
CC(=O)N1CCC2(CC1)CCN(c1ccccn1)CC2,> 11.4,1.64,inactive,-29.8,6.98,> 46,inactive,inactive,inactive,–,–,–,–
COC(=O)N1CCC2(CCCN(C(=O)Nc3ccccc3)C2)CC1,> 11.4,-8.56,inactive,8.44,-0.296,> 46,inactive,inactive,inactive,–,–,–,–
O=c1cnc2cnc(N3CCOCC3)nc2n1Cc1ccc(F)cc1,> 11.4,-5.88,3.98 µM (active),-6.28,6.58,> 46,inactive,inactive,inactive,> 9.22,–,inactive,3.98 µM (active)
Cc1nc2cnc(Oc3ccccc3)nc2n(-c2ccccc2)c1=O,> 11.4,-7.96,10 µM (active),9.01,-3.48,> 46,inactive,inactive,inactive,> 9.22,–,inactive,–
O=c1c(CCc2ccccc2)nc2cnc(N3CCOCC3)nc2n1Cc1ccc(F)cc1,> 11.4,-10.7,10 µM (active),-2.42,17.6,> 46,inactive,–,inactive,–,–,–,–
